Laboratory results taken from PubChem BioAssay AID1159580 (chemical genetic matrix, 2015).
About 2,000 (36%) of roughly 5,500 compounds were called active. Another 18% or so got no clear call; they are omitted. No stated cut-off is given here; in the data, active means normalized growth mostly below about 0.91 (no sharp cut-off); inconclusive means no clear call, values can overlap the other calls; inactive means mostly above about 0.92. This is one part of the list.

Assay: chemical genetic growth profiling, strain panel (AID 1159580);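 further: tested at 20 µM; growth read once vehicle control cultures reached saturation at 30 °C; 1 = growth at the plate median or of vehicle wells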
Settings: growth OD

Measured: normalized growth

CN(C)[C@@H]1C(=O)C(C(N)=O)=C(O)[C@@]2(O)C(=O)C3=C(O)c4c(O)cccc4[C@@](C)(O)[C@H]3[C@H](O)[C@@H]12
inactive: S. cerevisiae deletion strains, locus YJR075W, strain HOC1, stronger effect = lower value 1.01 | S. cerevisiae deletion strains, locus YKL009W, strain mrt4, stronger effect = lower value 0.996 | S. cerevisiae deletion strains, locus YKL068W, stronger effect = lower value 0.997 | S. cerevisiae deletion strains, locus YKL085W, strain MDH1 (second series), stronger effect = lower value 0.999 | S. cerevisiae deletion strains, locus YKL085W, strain MDH1, stronger effect = lower value 0.999 | S. cerevisiae deletion strains, locus YKL160W, strain elf1, stronger effect = lower value 1.02 | S. cerevisiae deletion strains, locus YKL190W, strain CNB1, stronger effect = lower value 1.01 | S. cerevisiae deletion strains, locus YKR001C, strain vps1, stronger effect = lower value 0.989 | S. cerevisiae deletion strains, locus YKR026C, strain gcn3, stronger effect = lower value 1.01 | S. cerevisiae deletion strains, locus YKR091W, strain srl3, stronger effect = lower value 1.02 | S. cerevisiae deletion strains, locus YLL001W, strain dnm1, stronger effect = lower value 1.02 | S. cerevisiae deletion strains, locus YLL026W, stronger effect = lower value 1.03 | S. cerevisiae deletion strains, locus YLL041C, strain sdh2, stronger effect = lower value 1.02 | S. cerevisiae deletion strains, locus YLR027C, strain aat2, stronger effect = lower value 1.01 | S. cerevisiae deletion strains, locus YLR039C, strain RIC1, stronger effect = lower value 1.03 | S. cerevisiae deletion strains, locus YLR058C, strain SHM2, stronger effect = lower value 1 | S. cerevisiae deletion strains, locus YLR102C, strain apc9, stronger effect = lower value 0.995 | S. cerevisiae deletion strains, locus YLR113W, strain HOG1, stronger effect = lower value 0.995 | S. cerevisiae deletion strains, locus YLR221C, strain rsa3, stronger effect = lower value 1.01 | S. cerevisiae deletion strains, locus YLR258W, strain gsy2, stronger effect = lower value 1.01 | S. cerevisiae deletion strains, locus YLR262C, strain YPT6 (second series), stronger effect = lower value 0.997 | S. cerevisiae deletion strains, locus YLR262C, strain YPT6, stronger effect = lower value 1.02 | S. cerevisiae deletion strains, locus YLR268W, strain sec22, stronger effect = lower value 0.975 | S. cerevisiae deletion strains, locus YLR320W, strain mms22, stronger effect = lower value 1.01 | S. cerevisiae deletion strains, locus YLR330W, strain CHS5, stronger effect = lower value 1.01 | S. cerevisiae deletion strains, locus YLR342W, strain FKS1 (second series), stronger effect = lower value 0.976 | S. cerevisiae deletion strains, locus YLR342W, strain FKS1, stronger effect = lower value 1 | S. cerevisiae deletion strains, locus YLR357W, strain rsc2, stronger effect = lower value 1 | S. cerevisiae deletion strains, locus YLR370C, strain arc18, stronger effect = lower value 1.02 | S. cerevisiae deletion strains, locus YLR371W, strain rom2, stronger effect = lower value 1 | S. cerevisiae deletion strains, locus YLR384C, strain iki3, stronger effect = lower value 1.02 | S. cerevisiae deletion strains, locus YLR418C, strain cdc73, stronger effect = lower value 0.986 | S. cerevisiae deletion strains, locus YML016C, strain PPZ1, stronger effect = lower value 0.994 | S. cerevisiae deletion strains, locus YML032C, strain rad52, stronger effect = lower value 0.98 | S. cerevisiae deletion strains, locus YML120C, strain ndi1, stronger effect = lower value 1.01 | S. cerevisiae deletion strains, locus YML124C, strain tub3, stronger effect = lower value 1 | S. cerevisiae deletion strains, locus YMR058W, strain fet3, stronger effect = lower value 0.977 | S. cerevisiae deletion strains, locus YMR078C, strain ctf18, stronger effect = lower value 1 | S. cerevisiae deletion strains, locus YMR125W, strain sto1, stronger effect = lower value 1.01 | S. cerevisiae deletion strains, locus YMR129W, stronger effect = lower value 1.01 | S. cerevisiae deletion strains, locus YMR205C, strain PFK2, stronger effect = lower value 1.04 | S. cerevisiae deletion strains, locus YMR223W, strain ubp8, stronger effect = lower value 0.988 | S. cerevisiae deletion strains, locus YMR231W, strain pep5, stronger effect = lower value 1.02 | S. cerevisiae deletion strains, locus YMR307W, strain GAS1, stronger effect = lower value 0.994 | S. cerevisiae deletion strains, locus YNL067W, strain RPL9B, stronger effect = lower value 1.01 | S. cerevisiae deletion strains, locus YNL071W, strain lat1, stronger effect = lower value 1.02 | S. cerevisiae deletion strains, locus YNL128W, strain TEP1, stronger effect = lower value 1.01 | S. cerevisiae deletion strains, locus YNL153C, strain GIM3, stronger effect = lower value 0.998 | S. cerevisiae deletion strains, locus YNL183C, strain NPR1, stronger effect = lower value 0.95 | S. cerevisiae deletion strains, locus YNL209W, strain ssb2, stronger effect = lower value 1.01 | S. cerevisiae deletion strains, locus YNL233W, strain BNI4, stronger effect = lower value 1 | S. cerevisiae deletion strains, locus YNL248C, strain rpa49, stronger effect = lower value 0.966 | S. cerevisiae deletion strains, locus YNL250W, strain rad50, stronger effect = lower value 0.994 | S. cerevisiae deletion strains, locus YNL271C, strain bni1, stronger effect = lower value 0.984 | S. cerevisiae deletion strains, locus YNL298W, strain CLA4, stronger effect = lower value 0.968 | S. cerevisiae deletion strains, locus YNL307C, strain MCK1, stronger effect = lower value 1.01 | S. cerevisiae deletion strains, locus YNL322C, strain KRE1 (second series), stronger effect = lower value 1.01 | S. cerevisiae deletion strains, locus YNL322C, strain KRE1, stronger effect = lower value 1 | S. cerevisiae deletion strains, locus YNR049C, strain mso1, stronger effect = lower value 1.02 | S. cerevisiae deletion strains, locus YNR052C, strain pop2, stronger effect = lower value 0.995 | S. cerevisiae deletion strains, locus YOL006C, strain TOP1, stronger effect = lower value 1.03 | S. cerevisiae deletion strains, locus YOL012C, strain htz1 0.944 | S. cerevisiae deletion strains, locus YOL147C, strain pex11, stronger effect = lower value 0.991 | S. cerevisiae deletion strains, locus YOR001W, strain rrp6, stronger effect = lower value 1.04 | S. cerevisiae deletion strains, locus YOR061W, strain CKA2, stronger effect = lower value 1 | S. cerevisiae deletion strains, locus YOR069W, strain VPS5, stronger effect = lower value 1.01 | S. cerevisiae deletion strains, locus YOR070C, strain gyp1, stronger effect = lower value 1.01 | S. cerevisiae deletion strains, locus YOR080W, strain dia2, stronger effect = lower value 1.01 | S. cerevisiae deletion strains, locus YOR083W, strain WHI5, stronger effect = lower value 1.02 | S. cerevisiae deletion strains, locus YOR106W, strain vam3, stronger effect = lower value 1.02 | S. cerevisiae deletion strains, locus YOR136W, strain idh2, stronger effect = lower value 1.01 | S. cerevisiae deletion strains, locus YOR144C, strain elg1, stronger effect = lower value 0.996 | S. cerevisiae deletion strains, locus YOR184W, strain ser1, stronger effect = lower value 1 | S. cerevisiae deletion strains, locus YOR231W, strain MKK1, stronger effect = lower value 0.99 | S. cerevisiae deletion strains, locus YOR265W, strain rbl2, stronger effect = lower value 1.02 | S. cerevisiae deletion strains, locus YOR270C, strain vph1, stronger effect = lower value 1.04 | S. cerevisiae deletion strains, locus YOR290C, strain snf2, stronger effect = lower value 1 | S. cerevisiae deletion strains, locus YOR316C, strain cot1, stronger effect = lower value 1.01 | S. cerevisiae deletion strains, locus YPL051W, strain arl3, stronger effect = lower value 0.995 | S. cerevisiae deletion strains, locus YPL055C, strain LGE1, stronger effect = lower value 1.02 | S. cerevisiae deletion strains, locus YPL078C, strain atp4, stronger effect = lower value 1.03 | S. cerevisiae deletion strains, locus YPL106C, strain sse1, stronger effect = lower value 1.02 | S. cerevisiae deletion strains, locus YPL240C, strain hsp82, stronger effect = lower value 1.03 | S. cerevisiae deletion strains, locus YPL241C, strain CIN2, stronger effect = lower value 1 | S. cerevisiae deletion strains, locus YPL256C, strain CLN2, stronger effect = lower value 0.991 | S. cerevisiae deletion strains, locus YPR119W, strain clb2, stronger effect = lower value 1 | S. cerevisiae deletion strains, locus YPR141C, strain kar3, stronger effect = lower value 0.995 | S. cerevisiae deletion strains, locus YPR163C, strain tif3, stronger effect = lower value 1 | S. cerevisiae deletion strains, locus YPR167C, strain met16, stronger effect = lower value 1 | S. cerevisiae deletion strains, strain wtn01, stronger effect = lower value 0.985 | S. cerevisiae strains, strain wild type, stronger effect = lower value 1
